Experimental data as given in PubChem BioAssay (NCI).
The panel holds about 83,000 compounds, 20% with a hit somewhere; the sample as a whole holds those more often.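 Percent growth is the endpoint: 0 to 100 indicates growth inhibition (40 means 60% inhibition), 0 means no net growth, and negative values indicate cell death.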 Calls of active or inactive are those of the source. The calls were made as follows: active = growth percent below 10; inactive = the rest.

Assays:
Assay in all cases: NCI-60 one-dose screen, 48 h (100 = growth as untreated, 0 = no growth, -100 = all killed)
Conditions in all cases: 10 µM unless noted
[1] = test system: NCI-H23 lung
[2] = test system: NCI-H226 lung
[3] = test system: NCI-H322M lung
[4] = test system: HOP-62 NSCLC
[5] = test system: NCI-H460 lung
[6] = test system: HOP-92 NSCLC
[7] = test system: NCI-H522 lung
[8] = test system: A549/ATCC NSCLC
[9] = test system: 786-0 renal
[10] = test system: COLO 205 colon

Measured: growth

COc1cc(/C=C/c2cc(/C=C/c3ccc(O)c(OC)c3)n(C(=O)Nc3ccc(F)cc3)n2)ccc1O
inactive: [1] 10.7% | [2] 15.9% | [3] 27.3% | [4] 30.2% | [8] 12%
active: [5] 8.35% | [6] -3.45% | [7] -6.04% | [9] -6.9% | [10] 8.73%

Cc1ccc(C)c(-n2c(-c3ccc(Br)cc3)csc2=NC(=O)c2ccccc2F)c1
inactive: [1] 54.7% | [2] 82.5% | [3] 92.8% | [4] 95.8% | [5] 40.3% | [6] 67.6% | [7] 168% | [8] 71.4% | [9] 71.1% | [10] 92.9%

C=C1C(=O)O[C@H]2[C@H]1CC/C(COC(=O)NCc1ccc(Cn3c(=O)sn(-c4ccc(OC)cc4)c3=O)cc1)=C\CC[C@@]1(C)O[C@@H]21
active: [6] -1.01% | [7] -65.4% | [10] -51.2%
inactive: [1] 88.2% | [2] 94.8% | [3] 97.7% | [4] 98.9% | [5] 95.2% | [8] 97.7% | [9] 50.9%

COC(=O)C1=C(C(=O)Nc2cccnc2)C2OC1(C(Cc1ccccc1)Oc1ccccc1)C1OC21 (stereo not given)
active: [6] -74.2% | [7] -48% | [10] -46.9%
inactive: [1] 95.9% | [2] 88.4% | [3] 98.4% | [4] 93% | [5] 103% | [8] 88.8% | [9] 49.7%

CC(=O)Nc1c(Cl)cc(Cl)c2c1Cc1cc([N+](=O)[O-])ccc1-2
inactive: [1] 94.6% | [2] 113% | [3] 99% | [4] 90.5% | [5] 86.6% | [6] 100% | [7] 91.9% | [8] 82.4% | [9] 75.7% | [10] 93.4%

O=P(O)(O)OCC1OC(n2cnc3c(NCc4ccccc4)ncnc32)C(O)C1O (stereo not given)
inactive: [1] 17.8% | [2] 21.1% | [3] 33.6% | [4] 29.9% | [5] 94.3% | [6] 22.3% | [8] 55.1% | [9] 21.3% | [10] 11.2%
active: [7] 0.67%

COc1ccc(Cl)cc1Nc1nc(C(F)(F)F)ccc1C(=O)N/N=C/c1ccccc1Cl
active: [3] 1.34% | [5] 4.25% | [6] -47.7% | [7] -13.9% | [10] -59.5%
inactive: [1] 16.9% | [2] 17.3% | [4] 18.3% | [8] 10.9% | [9] 11.8%

Nc1c(C(=O)Nc2ccccn2)sc2nc3c(cc12)C(O)CCC3 (stereo not given)
inactive: [1] 45.1% | [2] 57.7% | [3] 36.5% | [4] 26.3% | [5] 13.7% | [6] 50.9% | [7] 11.8% | [8] 36.4% | [9] 32.9% | [10] 23.6%

C=CC1(C)C(O[Si](C)(C)C(C)(C)C)CC2C3OC(=O)NC31c1cccc3c1[C@H](C(=O)N3C)C2(C)C (stereo not given in full)
inactive: [1] 59.7% | [2] 66.7% | [3] 78.3% | [4] 85.5% | [5] 44.7% | [6] 29.4% | [7] 44.1% | [8] 41.7% | [9] 73.6% | [10] 40.8%

CCN=C1C=CC(=C(c2ccc(N(C)C)cc2)c2ccc(N(C)C)cc2)c2ccccc21
active: [1] -5.87% | [2] -7.49% | [3] -30.1% | [4] -55.5% | [5] -36.8% | [6] -21.5% | [7] -36.8% | [8] 1.14% | [9] -11% | [10] -79%

N#CCC1=NC(c2cccs2)=Nc2ccccc2S1
inactive: [1] 94.6% | [2] 82.4% | [3] 101% | [4] 89.6% | [5] 97.7% | [6] 71.7% | [7] 57.4% | [8] 96% | [9] 98.6% | [10] 107%

COc1ccc2c(c1)c(-c1nc(-c3cn(C)c4ncccc34)cs1)cn2CCO
inactive: [1] 89.4% | [2] 70.1% | [3] 77.7% | [4] 81.2% | [5] 74.9% | [6] 70.4% | [7] 60.5% | [8] 79.8% | [9] 80% | [10] 81.2%

Cc1cc(C)cc(Nc2ccc([N+](=O)[O-])c(NCCN3CCOCC3)n2)c1
inactive: [1] 30.3% | [2] 22.6% | [3] 44.1% | [4] 35.3% | [6] 67.7% | [7] 13.3% | [8] 23.7%
active: [5] 8.31% | [9] 8.13% | [10] -45.9%

O=C(Nc1ccccc1)c1sc(-c2ccccc2)cc1O
inactive: [1] 83.3% | [2] 94.9% | [3] 96.9% | [4] 112% | [5] 92.5% | [6] 77% | [7] 85.3% | [8] 111% | [9] 101% | [10] 113%

COc1cccc(/C=C/C(=O)c2cc3c(N)c(C(=O)Nc4ccccc4C)sc3nc2C)c1
inactive: [1] 70.4% | [2] 69.2% | [3] 80.5% | [4] 67.7% | [5] 32.2% | [6] 74.1% | [8] 62.9% | [10] 92.2%
active: [7] -7.9% | [9] 9.79%

CCN(CC)c1ccc(/C=C\c2cc(C)c3cc(C)ccc3n2)cc1
inactive: [1] 30.3% | [2] 59.5% | [3] 83% | [4] 45.6% | [5] 16.8% | [7] 28.6% | [8] 31.9% | [10] 50%
active: [6] -10.9% | [9] 2.99%

O=C(CSc1nc2ccc([N+](=O)[O-])cc2[nH]1)Nc1cccc([N+](=O)[O-])c1
inactive: [1] 24.8% | [2] 36.5% | [3] 83.5% | [4] 95.6% | [5] 47.5% | [7] 19.8% | [8] 58% | [9] 61.6% | [10] 52.5%
active: [6] -14.2%

CCOc1ccc(/C=N\N=C\c2ccc(OCC)cc2)cc1
inactive: [1] 79.5% | [2] 89.1% | [3] 99.1% | [4] 93% | [5] 51.7% | [6] 84.4% | [7] 51.9% | [8] 94.2% | [9] 105% | [10] 96.6%

COc1ccc2nc(SCC(=O)Nc3ccccc3C)[nH]c2c1
inactive: [1] 101% | [2] 92.2% | [3] 90% | [4] 90% | [5] 104% | [6] 83.2% | [7] 87.9% | [8] 84% | [9] 99.9% | [10] 113%

CS(=O)(=O)Nc1cncc(-c2ccc3ncnc(Nc4ccc(F)c(Cl)c4)c3c2)c1
inactive: [1] 33.1% | [2] 55.7% | [3] 10.5% | [4] 40.1% | [5] 61.9% | [8] 43.1% | [9] 62% | [10] 32.5%
active: [6] -4.23% | [7] 8.87%

Clc1ccc(-c2cn3ccsc3n2)c(Cl)c1Cl
inactive: [1] 89.8% | [2] 84.6% | [3] 118% | [4] 84.9% | [5] 105% | [6] 58.8% | [7] 81.3% | [8] 97.5% | [9] 103% | [10] 94.9%

CCOC(=O)c1c2c(n3c1NCC3)-c1ccccc1C2=O
inactive: [1] 99% | [2] 99.6% | [3] 105% | [4] 102% | [5] 107% | [6] 84% | [7] 36.2% | [8] 101% | [9] 94.3% | [10] 110%

COc1ccc(-c2ccc(-c3ccc(C(=N)N)cn3)s2)cc1
active: [5] -22.6%
inactive: [1] 98.8% | [2] 84.5% | [3] 91.9% | [4] 90% | [6] 80% | [7] 82.4% | [8] 63.6% | [9] 99.7% | [10] 62.4%

Clc1nccc2c(-c3csc(-c4c[nH]c5ccccc45)n3)c[nH]c12
inactive: [1] 68.8% | [2] 39.5% | [3] 80.8% | [4] 101% | [5] 11.9% | [6] 24.3% | [7] 18.5% | [8] 29.1% | [9] 27.7% | [10] 33.3%

N#C/C(=C\c1ccc(-c2ccc(Cl)cc2)o1)c1ccc(Cl)cc1
active: [6] 5.34% | [9] -0.442%
inactive: [1] 63.2% | [2] 30% | [3] 69.2% | [4] 46.8% | [5] 10.3% | [7] 81% | [8] 35.4% | [10] 77.1%

O=C1/C(=C/c2ccc(C(F)(F)F)cc2)COc2ccc(O)c(O)c21
inactive: [1] 38% | [2] 81.1% | [3] 50.2% | [5] 25.8% | [8] 54.2% | [10] 12.3%
active: [4] -36.7% | [6] -13.7% | [7] -50.3% | [9] -78.6%

Cn1c(=O)c2c(c3ccccc31)OC(N)=C(C#N)C21C(=O)c2ccccc2C1=O
inactive: [1] 87.5% | [2] 81% | [3] 91.5% | [4] 80.3% | [5] 85% | [6] 92.8% | [7] 95.9% | [8] 95.7% | [9] 95.1% | [10] 102%
